Data published in the supplement of paper PMC3545927.
The list shows a part of the results. The true hit rate is not given.

Target: furin, P09958
Assay: furin cleavage Z-score vs untreated control; higher = more cleavage, active = 3.5 or more, inactive = 1 or less, 8 variable residues between constant flanks
Summary of the method: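 The cleavage Z-score was derived for purified furin acting on 8-mer peptides held on magnetic beads and fused to a cDNA oligonucleotide. Digests lasted 7.5, 15 or 30 min at 1:10 enzyme:substrate in 50 mM HEPES pH 7.5 with CaCl2 and NaCl. Sequencing counts of released DNA, log-transformed against furin-free reactions, were lowess-adjusted and scaled by median absolute deviation.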

Sequence of furin, P09958 (P09958 whole entry): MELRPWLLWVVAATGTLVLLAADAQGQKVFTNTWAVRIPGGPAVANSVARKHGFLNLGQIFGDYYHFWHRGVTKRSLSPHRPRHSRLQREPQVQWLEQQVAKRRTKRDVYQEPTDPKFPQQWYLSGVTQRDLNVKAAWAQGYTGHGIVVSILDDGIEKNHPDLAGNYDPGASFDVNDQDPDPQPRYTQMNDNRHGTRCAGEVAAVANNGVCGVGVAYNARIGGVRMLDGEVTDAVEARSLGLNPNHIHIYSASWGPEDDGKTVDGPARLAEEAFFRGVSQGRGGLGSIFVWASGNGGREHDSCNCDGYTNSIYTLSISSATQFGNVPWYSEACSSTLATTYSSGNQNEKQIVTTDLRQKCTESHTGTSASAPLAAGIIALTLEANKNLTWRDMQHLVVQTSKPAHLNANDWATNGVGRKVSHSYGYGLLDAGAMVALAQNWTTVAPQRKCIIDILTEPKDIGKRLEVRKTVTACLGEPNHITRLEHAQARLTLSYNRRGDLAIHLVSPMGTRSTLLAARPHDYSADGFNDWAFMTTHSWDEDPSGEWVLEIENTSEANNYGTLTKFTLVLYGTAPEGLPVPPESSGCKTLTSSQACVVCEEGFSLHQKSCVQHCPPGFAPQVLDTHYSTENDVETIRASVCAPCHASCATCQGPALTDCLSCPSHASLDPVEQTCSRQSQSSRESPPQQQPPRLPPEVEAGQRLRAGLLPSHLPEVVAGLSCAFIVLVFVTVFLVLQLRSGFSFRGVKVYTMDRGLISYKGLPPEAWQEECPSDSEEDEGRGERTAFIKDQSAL

Sequence	furin cleavage Z-score (7.5 min)	furin cleavage Z-score (15 min)	furin cleavage Z-score (30 min)
CAVVCCSCSYAGNASASA [HC2060]	-1.87 (inactive)	-2.14 (inactive)	-0.914 (inactive)
CAVNCCSMSYAGNASASA [HC2021]	0.193 (inactive)	1.19	-0.734 (inactive)
CAMEYCSQHLAGNASASA [HC1709]	1.22	0.203 (inactive)	0.301 (inactive)
CAVVGTTDRSAGNASASA [HC418]	0.937 (inactive)	1.04	0.404 (inactive)
CASEARMVRSAGNASASA [FS-1079]	1.59	3.05	3.76 (active)
CAAVGRRVRSAGNASASA [FS-12]	9.92 (active)	9.75 (active)	7.92 (active)
CANIVDVQYLAGNASASA [HC508]	-0.996 (inactive)	-0.739 (inactive)	-1.04 (inactive)
CAVWARPDYNAGNASASA [HC1304]	0.568 (inactive)	-0.706 (inactive)	-1.06 (inactive)
CASTAAQTFLAGNASASA [HC692]	-0.854 (inactive)	-1.17 (inactive)	0.0229 (inactive)
CAREKRHRKKAGNASASA [FS-2007]	-1.19 (inactive)	-0.208 (inactive)	-0.665 (inactive)
CAREKKDVLAAGNASASA [FS-2484]	0.263 (inactive)	0.353 (inactive)	1.5
CAREKRDSVCAGNASASA [FS-1851]	1.11	-0.614 (inactive)	2.31
CAREKRDVQPAGNASASA [FS-1693]	10.8 (active)	12.3 (active)	8.99 (active)
CAREKRQAKHAGNASASA [FS-2255]	8.15 (active)	10.9 (active)	9.4 (active)
CAPTYSWGENAGNASASA [HC423]	0.499 (inactive)	-1.13 (inactive)	0.237 (inactive)
CALTYRAKRTAGNASASA [FS-1033]	10.2 (active)	12 (active)	9.3 (active)
CALTDPSHITAGNASASA [HC1248]	-1.48 (inactive)	0.964 (inactive)	-1.35 (inactive)
CALQGREQLTAGNASASA [FS-1882]	0.515 (inactive)	-3.14 (inactive)	-0.352 (inactive)
CAYSWGENDTAGNASASA [HC424]	-0.162 (inactive)	-1.61 (inactive)	0.0496 (inactive)
CAGQARWKRPAGNASASA [FS-656]	0.0361 (inactive)	0.0218 (inactive)	-0.505 (inactive)
CAYSQRWKRTAGNASASA [FS-904]	8.92 (active)	9.32 (active)	7.56 (active)
CALTTSCGNTAGNASASA [HC1513]	0.0451 (inactive)	-1.21 (inactive)	-0.123 (inactive)
CALQRRWKRTAGNASASA [FS-685]	12.5 (active)	11.8 (active)	10 (active)
CAGIVPAKSVAGNASASA [HC408]	-0.985 (inactive)	0.152 (inactive)	0.898 (inactive)

Sequence	furin cleavage Z-score (7.5 min)	furin cleavage Z-score (15 min)	furin cleavage Z-score (30 min)
CARWRRSDILAGNASASA [FS-3133]	1.69	5.44 (active)	6.95 (active)
CARWRRHQEGAGNASASA [FS-3132]	0.592 (inactive)	1.08	1.98
CASTPCSATLAGNASASA [HC2558]	0.0385 (inactive)	-0.233 (inactive)	-0.615 (inactive)
CARWRRSAPGAGNASASA [FS-2111]	8.14 (active)	8.62 (active)	5.76 (active)
CASTPCSAILAGNASASA [HC2544]	1.05	1.22	0.242 (inactive)
CARWRRVAVGAGNASASA [FS-2846]	0.992 (inactive)	1.04	3.3
CALYVGDLCGAGNASASA [HC298]	-1.6 (inactive)	-0.331 (inactive)	-1.76 (inactive)
CAMNSTGFTKAGNASASA [HC438]	0.142 (inactive)	-0.334 (inactive)	0.353 (inactive)
CAALAELATRAGNASASA [HC1332]	-0.307 (inactive)	-0.0975 (inactive)	-0.283 (inactive)
CARQKKAAEKAGNASASA [FS-2584]	-1.07 (inactive)	-0.974 (inactive)	1.2
CARQRRALERAGNASASA [FS-2510]	7.27 (active)	9.89 (active)	9.73 (active)
CARQRRDLLNAGNASASA [FS-2173]	6.3 (active)	11.7 (active)	11.3 (active)
CARQRRGEERAGNASASA [FS-2761]	2.18	0.285 (inactive)	0.208 (inactive)
CARQRRALEKAGNASASA [FS-1769]	5.5 (active)	5.75 (active)	6.8 (active)
CARQVRYLEKAGNASASA [FS-2175]	0.662 (inactive)	1.05	1.72
CAEVPCHGPSAGNASASA [HC2376]	-0.0304 (inactive)	0.46 (inactive)	-1.34 (inactive)
CALSVEEACSAGNASASA [HC1412]	-1.32 (inactive)	0.888 (inactive)	-0.38 (inactive)
CATNNRKIRVAGNASASA [FS-1495]	2.37	4.37 (active)	4.34 (active)
CAISRRQRRVAGNASASA [FS-36]	5.61 (active)	5.68 (active)	6.35 (active)
CAKNQRKIRIAGNASASA [FS-677]	-0.0796 (inactive)	0.212 (inactive)	1.01
CAQRHRQGRVAGNASASA [FS-849]	-0.109 (inactive)	1.55	0.481 (inactive)
CARHRRPRRVAGNASASA [FS-1258]	3.43	4.61 (active)	4.95 (active)
CADIARARRVAGNASASA [FS-121]	-0.464 (inactive)	-0.299 (inactive)	0.591 (inactive)
CASHRRQRRVAGNASASA [FS-499]	7.8 (active)	8.25 (active)	6.5 (active)
